Test results published in PubChem BioAssay AID778 (Sanford-Burnham Center for Chemical Genomics, 2007).
About 20,000 (21%) of roughly 96,000 compounds were called active.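 Rule for the calls: active = CYP2C19 inhibition above a set limit at 5 µM in the primary screen (cut at about 50% in these data); inactive = the rest.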 Not all results are given here.

Target: Cytochrome P450 2C19 (Homo sapiens) (UniProt P33261)
Assay: blockers of cytochrome P450 2C19 activity – biochemical, luminescence, ADME assay, primary screen (AID 778);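 note: plate controls were negative control wells for no effect and 2.5 mM tranylcypromine positive control for full effect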
Settings: CYP2C19 Supersomes, luciferin-H EGE luminescence, 30 min; at 5 µM; stronger effect = higher value

Sequence of Cytochrome P450 2C19 (Homo sapiens) (P33261 whole entry, looked up): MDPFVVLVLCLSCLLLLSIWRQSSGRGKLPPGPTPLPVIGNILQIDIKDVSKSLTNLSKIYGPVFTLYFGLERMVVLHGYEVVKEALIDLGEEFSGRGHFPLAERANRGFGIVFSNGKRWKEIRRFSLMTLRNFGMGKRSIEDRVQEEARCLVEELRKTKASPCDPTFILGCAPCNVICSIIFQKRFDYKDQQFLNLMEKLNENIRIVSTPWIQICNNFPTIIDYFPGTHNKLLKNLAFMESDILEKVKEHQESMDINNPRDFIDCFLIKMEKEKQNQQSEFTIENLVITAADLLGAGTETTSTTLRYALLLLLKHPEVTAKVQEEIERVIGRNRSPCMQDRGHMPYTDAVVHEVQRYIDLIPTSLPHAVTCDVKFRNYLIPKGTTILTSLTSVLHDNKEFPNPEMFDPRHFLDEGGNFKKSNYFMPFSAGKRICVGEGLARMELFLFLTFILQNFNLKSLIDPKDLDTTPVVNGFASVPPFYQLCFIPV

inhibition, active:
O=C(CN1CCN(c2ccc(F)cc2)CC1)Nc1cccc(C(F)(F)F)c1 83.2%, COc1cccc(OCc2cc(/C=N/NC(=O)c3nc(Cl)c(Cl)c(N)c3Cl)ccc2OC)c1 55.4%, Cc1ccc(F)c(NC(=O)CCc2ccccc2)c1 65.2%, COc1ccc([N+](=O)[O-])cc1NC(=O)CCc1ccccc1 63.7%, CC1=C2C(=O)OC(c3ccoc3)C2(C)CCC1 (centres undefined) 78.1%, O=C(COc1ccc(S(=O)(=O)NCCc2ccccc2)cc1)N1CCCC1 81.4%, CC(=O)Nc1ccc(S(=O)(=O)NCCc2ccccc2)cc1 90.7%, Cc1ccc(NC(=O)C(C)c2cccc(C(=O)c3ccccc3)c2)cc1 (centres undefined) 92.1%, Cc1ccc(NC2(C#N)C(=O)Nc3ccccc32)cc1 (centres undefined) 60.3%, O=S(=O)(NCCNS(=O)(=O)c1ccccc1)c1ccccc1 89%, O=C1NC(Nc2nc3ccccc3s2)(C(F)(F)F)C(=O)N1C1CCCCC1 (centres undefined) 68.9%, CS(=O)(=O)N(CC(=O)NCc1ccco1)c1ccc2c(c1)OCO2 59.5%, O=C(/C=C/NNC(=O)c1cccc(Br)c1)c1ccccc1 76.7%, Cc1ccc(-n2c(Cc3cccs3)nnc2SCC(=O)OC(C)C)cc1 98.1%, CCc1ccccc1NC1c2ccccc2C(=O)N1c1cccnc1 (centres undefined) 81.5%, Fc1ccc2[nH]c3c(N4CCN(Cc5ccc6c(c5)OCO6)CC4)ncnc3c2c1 61.2%, COc1ccc2c(c1)cc1n2CCN=C1NN 92.9%, CCOC(=O)CSc1nnc(CNc2ccc(F)cc2)o1 56.5%, CC(NC(=O)CSc1nc2c(cc1C#N)CN(C)CC2)c1ccccc1 (centres undefined) 79.6%, Cc1nc2ccccc2c(=O)n1CCCn1ccnc1 50.8%, COc1ccccc1C(=O)N1CCN=C1SCc1cccnc1 88.2%

inhibition, inactive:
Cc1ccc(/C=N/NC(=O)C(NC(=O)c2ccccc2)c2n[nH]c(=O)c3ccccc23)cc1 (centres undefined) 13.3%, O=C(O)CSCC(=O)Nc1cccc(C(F)(F)F)c1 -13.8%, O=C(CN1CCN(C(=O)c2ccco2)CC1)Nc1ccc(Cl)c(C(F)(F)F)c1 42.2%, Cc1ccccc1CSCCNC(=O)c1ccc(N(C)S(=O)(=O)c2ccccc2)cc1 48.7%, CCc1cc(C(c2ccccc2OC)N2CCOCC2)c(NC(=O)c2ccccc2)s1 (centres undefined) 18.9%, OCc1n[nH]c(CO)n1 1.2%, COc1cccc(-c2cc(C(=O)N/N=C/c3ccc(OC)c(COC(C)=O)c3)c3ccccc3n2)c1 49.3%, COc1ccc(/C=N\NC(=O)c2sc(N)nc2C)cc1OC 1.8%, CCN1CCC(=NNC(=O)c2ccc(C)c([N+](=O)[O-])c2)CC1 1.5%, Cc1cc([N+](=O)[O-])ccc1NCc1cccc([N+](=O)[O-])c1 -3.5%, COc1ccc(OC)c(NC(=O)CC(Cc2ccccc2OC)C(=O)O)c1 (centres undefined) 1.6%, CCN(CC)CCCNC(=O)CCc1ccccc1 7.3%, CCn1ncc(Br)c1C(=O)Nc1cc(C)ccc1F 24%, CCC(C)(C)c1ccc(Oc2ccc(NC(=O)COC(=O)C3=COCCO3)cc2)cc1 49.9%, Cc1ccc(C(=O)N/C(=C/c2ccco2)C(=O)NCCc2c[nH]c3ccccc23)cc1C 39.8%, CCOC(=O)N1CCN(C(=O)C2CCN(c3ncnc4c3sc3cccc(F)c34)CC2)CC1 24.8%, CC(C)C(=O)N1c2ccccc2NC2=C(C(=O)CCC2)C1c1ccc(N(C)C)cc1 (centres undefined) 8.1%, COC(=O)C(C)C1Sc2ccccc2NC1=O (centres undefined) 44.9%, Cn1c(=O)c(=O)n(C)c2cc(S(=O)(=O)NCCc3ccccc3)ccc21 6.1%, COC(=O)[C@H](Cc1ccccc1)NC(=O)Nc1ccc(S(N)(=O)=O)cc1 -4.1%, O=C(COc1ccc(/C=N/NS(=O)(=O)c2ccccc2)cc1)NCCc1ccccc1 -0.6%, O=C(COc1ccc(Cl)cc1)N1CCN(S(=O)(=O)c2ccc(Cl)cc2)CC1 -21%, Cc1ccc(C)c(NC(=O)c2ccc(OC(=O)c3ccco3)cc2)c1 4.9%, COc1ccc(C2C3=C(OC(C)=O)c4ccccc4C3=Nc3c2c(=O)n(C)c(=O)n3C)cc1 (centres undefined) -6.9%, O=C(Nc1ccc(Cl)cc1)c1ccsn1 25.4%, CSc1nnc2c(n1)OC(c1cn(C)c3ccccc13)N(C(C)=O)c1ccccc1-2 (centres undefined) 0.8%, CC(C)Cn1c(CN(Cc2ccccc2)Cc2ccccc2)nc2c1c(=O)n(C)c(=O)n2C 17.7%, O=C(COc1ccc(F)cc1)N(CC1=CCS(=O)(=O)C1)c1ccccc1 -5.1%, CCOC(=O)c1sc2nc(SC)nc(-c3ccccc3)c2c1N 6.9%, CCOC(=O)c1csc(NC(=O)c2ccc(S(=O)(=O)N3CCCC3)cc2)n1 -7%, CCOC(=O)c1cnc(SCC(=O)NCc2ccco2)nc1N -1.2%, COCCOC(=O)c1sc(=S)n(CCOC)c1N 47.6%, CCOc1cc2c(cc1OCC)C(C(=O)O)C(c1ccc(OC)c(O)c1)N(C)C2=O (centres undefined) -11.4%, CCN(CC)CCn1c2ccc(Cl)cc2c2nc(C)sc21 49.4%, CCOC(=O)C(CCOc1cccc(CC)c1)C(=O)OCC 42%, COc1ccc(NC(=O)CCNC(=O)Cn2ccc3ccccc3c2=O)c(OC)c1 -2.7%, Nc1c(C(=O)NCc2ccccc2)sc2nc3c(cc12)C(=O)CCC3 -16.5%, O=[N+]([O-])c1ccccc1/C=N/n1c(COc2ccccc2)n[nH]c1=S 8.1%, CCCCCN1CC(O)=C(c2nc(-c3ccc(Cl)cc3)cs2)C1=N 7.1%, Oc1ccc(-c2onc3ccc(Cl)cc23)cc1 19%, Cc1ccc(Oc2nc3ccccc3n3c(C)nnc23)cc1 -14.5%, CN1/C(=C\C=C2\N=C(c3ccc(F)cc3)OC2=O)C(C)(C)c2ccccc21 45.9%, CCn1c(SCc2ccc(C)cc2)nnc1-c1nn(-c2ccccc2)ccc1=O -0.8%, O=C(NCc1ccco1)c1nc2ncccn2n1 -0.7%, CCOC(=O)c1cc2n(c1N)-c1ccccc1C2=O 26.7%, COc1ccc(C2C=C(c3ccc(Br)cc3)Nc3nc(NS(C)(=O)=O)nn32)cc1 (centres undefined) 3.9%, Cc1cccc(NC(=O)/C(=C\c2ccco2)NC(=O)c2ccccc2)c1 13.6%, COCCCN1C(=O)C(=O)/C(=C(/O)c2ccc3c(c2)CC(C)O3)C1c1cccnc1 (centres undefined) 4.2%, O=C(CN1CCOCC1)Nc1c(-c2ccccc2)c2cc(Br)ccc2[nH]c1=O 4.9%, O=C(Cn1[nH]c(=O)c2ccccc2c1=O)Nc1cccc(-c2nnc3n2CCCCC3)c1 25.7%, COc1ccc(-c2nnc(SC(C)C#N)o2)cc1 (centres undefined) 10.9%, CCOC(=O)c1ccc(-n2c(C)nc3c(cnn3-c3ccccc3C)c2=O)cc1 -20.1%, Cc1ccc2cc(C#N)c(SCC(=O)NCC3CCCO3)nc2c1C (centres undefined) -2.3%, CC(C)OC(=O)c1sc2nc3c(cc2c1N)C(=O)CCC3 7.1%, CCN(CC)C(=O)CSc1nnc(-c2cccc(OC)c2)o1 26.3%, CC1(C)CC(=O)C=C(NC2CC(C)(C)NC(C)(C)C2)C1 -1.1%, O=C(O)CC(c1ccccc1)n1cnnn1 (centres undefined) -12.4%, O=S(=O)(NC1CCCCC1)c1ccc(F)c2ccccc12 26.5%, CN(C(=O)c1ccccn1)c1nnc(-c2ccccn2)s1 1.1%, O=C1CSC2=NCN(c3ccccc3)CN12 3.1%, CCOc1ccc2[nH]c(=O)c(CN(Cc3nnnn3Cc3ccccc3)CC3CCCO3)cc2c1 (centres undefined) 8.7%, COc1ccc(-n2c(SCC(=O)Nc3sc4c(c3C#N)CCCC4)nnc2-c2ccc(O)cc2)cc1 26.8%, Clc1ccc(-n2nnnc2CN2CCCCC2)cc1Cl 27.7%, COc1cc2[nH]c(=O)n(CCC(=O)NC3CCN(Cc4ccccc4)CC3)c(=O)c2cc1OC -19%, OC(C#CCN1CCOCC1)(c1ccccc1)C1CCCCC1 (centres undefined) 36.7%, C#CCSc1nnc(-c2sc3ccccc3c2Cl)o1 25.2%, COc1ccc(Cn2cccc(NC(=O)Nc3ccc(C#N)cc3)c2=O)cc1 5.5%, CCOc1ccc(C(=O)NC(C(=O)NCc2ccccn2)C(C)C)cc1 (centres undefined) 26.7%, COc1cc(C2C(C#N)=C(C)NC3=C2C(=O)CC(C)(C)C3)ccc1O (centres undefined) 20.5%, Cc1ccc(NC(=O)c2nc[nH]c2C(=O)N2CCCCC2)c(C(=O)c2ccccc2)c1 20.4%, CCC/C(O)=C1\C(=O)CC(C)(C)CC1=Nc1ccccc1OC 45.5%, Cc1no[n+]([O-])c1COc1ccccc1/C=C1\NC(=S)NC1=O 20.6%, O=c1oc2cc(O)ccc2cc1-c1ccc(F)cc1 32.1%, CCOP1(=O)C=C(C(C)(C)C)OC1c1ccc(F)cc1 (centres undefined) 15.6%, O=C(O)C1CCCN1S(=O)(=O)c1ccc2c(c1)CCC2 (centres undefined) -10.4%, CC(=O)N1CCN(c2cccc(C)c2C)CC1 -2.5%, CCNS(=O)(=O)c1ccc(NC(=O)Nc2cccc(OC)c2)cc1 25.1%, CC(C)=C1SC(N2CCN(c3cccc(C)c3)CC2)=NC1=O 6.5%
